Changes are numbered by the printed parent chain. In all, about 24,000 sequences were measured (“enrichment r”: median about 0.99, highest 2% from about 3.7 on). The sample as a whole holds a higher share of the highest values than the screen did.
T1: UNK ZnF1-3 (human, UniProt Q9C0B0 31-174)
T1 sequence: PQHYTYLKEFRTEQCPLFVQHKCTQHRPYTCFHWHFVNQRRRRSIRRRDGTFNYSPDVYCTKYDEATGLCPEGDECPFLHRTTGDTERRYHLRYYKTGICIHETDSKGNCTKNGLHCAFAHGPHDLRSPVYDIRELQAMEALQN

B1: chr16:67134085:67134086:+_ENSG00000067955_ENST00000412916|hu_hu|FALSE|FALSE (ssRNA)
RNA: GGGAGUUCUACAGUCCGACGAUCCUGAAUUGACUGUGUCAGUUUUUCACCCUUUAAAAUAAUGCCAUUUAAUGAUAAAAUACAUUUUUCAAAAAUUCAGAAAUGUAGUAACAUUUAAUAAAUGUGACCAUGAAAAAUAUUUGUCAACAGAGGAUUGAGCAUCA
B2: chr16:67134085:67134086:+_ENSG00000067955_ENST00000412916|hu_mus|FALSE|FALSE (ssRNA)
RNA: GGGAGUUCUACAGUCCGACGAUCGAAUUGACCAUGUCAGUUUUUAAAAUUUUCUAAAAUAAUGCCAUUUUAUGAUAAAAUACAUUUUUGCAAAAAUUCAGAAAUGUAGUAACAUUUAAUGAAUACGACCACGGAAAGUAUUGUCAACAGAGGAUUGAGCAUCA
B3: chr5:6374476:6374477:-_ENSG00000133398_ENST00000255764|hu_mus|FALSE|FALSE (ssRNA)
RNA: GGGAGUUCUACAGUCCGACGAUCUAGGCUUUUAAAUUUCUUCAUUGUGUCGAUCUUGCCCUUGACUUGCUCGUUUUUAGCUAGAGCCCUCUCCAGGCAUUCUUUGGUGUAGAGCUGGGGAUUCCGACCUUGAUCAAUGUAUUCCAACAGAGGAUUGAGCAUCA
B4: 117884203_117884323_1758_3pUTR_ENSG00000047932_ENST00000052569|human|control|control (ssRNA)
RNA: GGGAGUUCUACAGUCCGACGAUCAAAUUGCUUUACAUGCAAUAGCUAAUUAUGGUCUACCACAGAAAACAGGGUGUUUUAUGCAUUGAGAAUUGUUCACAUGAAGCCCUGAGGUACCCGCCUUUCAUUUAGGCAACAAACAGCCAACAGAGGAUUGAGCAUCA
B5: 48376308_48376428_337_CDS_ENSMUSG00000031558_ENSMUST00000170109|mouse|control|control (ssRNA)
RNA: GGGAGUUCUACAGUCCGACGAUCGGGCACACUGCGCAGUGCCAGCCCAUGACAGUCCACCGUGCUGCCUGAACAGGAGCACUGGGCCGGGCACGCCUGCGGCGCCACCUUGUUCAAGAUCGACAACACUAACCCCAGCGAUAGCAACAGAGGAUUGAGCAUCA
B6: chr16:57153313:57153314:+_ENSMUSG00000022752_ENSMUST00000166897|mus_mus|FALSE|FALSE (ssRNA)
RNA: GGGAGUUCUACAGUCCGACGAUCCAAAAAAAAUUAAAAAGGAUUAAUUGAAUACAAAAGAAGUAUAUUUUACAGCACUUACUAUGUUAAAAACUAACAUACUAUAAAAUACUCACAUAUUAUACAAACAGCUAUAAAAAAACACAACAGAGGAUUGAGCAUCA
B7: chr14:102516957:102516958:+_ENSG00000197102_ENST00000360184|hu_hu|FALSE|FALSE (ssRNA)
RNA: GGGAGUUCUACAGUCCGACGAUCAGCUCAGACCUUCCAAAUAUUUUAAAAAUGAAUAAAUGUUAAAUACCAACUUUCACUAUUACAGAAAGGGGCAGCUAGAAAAGUUUACUCUGUGCACAAGACUGCGACACCCCGCUCGUACAACAGAGGAUUGAGCAUCA
B8: chr16:57153313:57153314:+_ENSMUSG00000022752_ENSMUST00000166897|mus_mus|motif|central (ssRNA)
RNA: B6 RNA with U82G, A83G
B9: chr1:60041781:60041782:+_ENSMUSG00000041040_ENSMUST00000036540|mus_hu|FALSE|FALSE (ssRNA)
RNA: GGGAGUUCUACAGUCCGACGAUCAAGUUUACAAUAGUAAAGUAAAUGCAGUAGUGGCAAAUUUUCUUUUAUUUUCCUUCACAAAAGAAAAUCUUUAUAACCCAGUCCUAGUCUUGGACAUAGUGAAAGCUAUAAAUUCUGACUCAACAGAGGAUUGAGCAUCA
B10: chr5:92873050:92873051:-_ENSMUSG00000029426_ENSMUST00000031377|mus_hu|motif|central (ssRNA)
RNA: GGGAGUUCUACAGUCCGACGAUCCAGCACCCAACAACAACAAAAUUACUAUACAAGGGUUUAUUAAAUACUUGCGGGACACAUAAAAGAACAAUUUCAGAGCCCACAUGAUUUUAUAAAGCUUAAUGGCCAGCCAUGUCAGCCCAACAGAGGAUUGAGCAUCA
B11: 57609423_57609543_1342_3pUTR_ENSG00000101166_ENST00000355937|human|control|control (ssRNA)
RNA: GGGAGUUCUACAGUCCGACGAUCACUAAGUUACAAAACUUGGGCAAAUCAAUACAGUACUCUUUUAUAAUGAAACCAUACUUUUGUUGGAGUCAUGUUACUUUAGUGAUAAUUUUCACUCCAAAAAUAUUUAAGUACCAAAUCCAACAGAGGAUUGAGCAUCA
B12: chr5:92873050:92873051:-_ENSMUSG00000029426_ENSMUST00000031377|mus_hu|FALSE|FALSE (ssRNA)
RNA: B10 RNA with G75U, G76A
B13: chr7:126859785:126859786:-_ENSMUSG00000030942_ENSMUST00000033236|mus_hu|FALSE|FALSE (ssRNA)
RNA: GGGAGUUCUACAGUCCGACGAUCUAUAUUACACACAAAUGUUAAAAAAAAAAAAAAAAAACAGACAUAAACAAGAAAAUCACAAAAGUACAAAAACUUCACUAAACAAUUCACUUCUAACCUACAUGAUCCACAUUUUUGCAACAACAGAGGAUUGAGCAUCA
B14: chr4:154931852:154931853:+_ENSMUSG00000029064_ENSMUST00000030940|mus_mus|FALSE|FALSE (ssRNA)
RNA: GGGAGUUCUACAGUCCGACGAUCUUUUAUUGUAGUAUUUCCUUUUAAAAUUGGACCAACCCAAAACAAAAUGAAACCAAAAAAACAAAAACAAAACAAAAUAACAAAAUAAACCAAAAACAAUGGCCCCAGAAAAAAUGCACACAACAGAGGAUUGAGCAUCA
B15: chr8:13147844:13147845:+_ENSMUSG00000031446_ENSMUST00000016680|mus_mus|FALSE|FALSE (ssRNA)
RNA: GGGAGUUCUACAGUCCGACGAUCAAUAUUAACAAUUUGUAGACACAAUGAACUUAAAAAUAAGAAGUAGAAAUAGAAAUCUAUUUGGUCUUUCAGAGACCACAUCAUAGAACUCAUAAAUGAAAAUGUACAAAUAUAGAAAUGCAACAGAGGAUUGAGCAUCA
B16: chr5:40767622:40767623:-_ENSG00000132356_ENST00000397128|hu_mus|hu_hu_hu_mus_False|38_48 (ssRNA)
RNA: GGGAGUUCUACAGUCCGACGAUCAUCUUUUAUUGCGGCCCUCUUCAUGGGAUCCACCUGCAGCAUAUGUUUCAAAAGGCUGAUUACAGAAGGAUUUAAAUAUUGAGGGGUAUAAAAGAUCCCAUCACAUAUCUUCUUAAAAAGCAACAGAGGAUUGAGCAUCA

The binders below were run against T1, UNK ZnF1-3 (assay: nsRBNS (natural sequence RNA bind-n-seq); RBNS binding buffer (assumed for nsRBNS): 25 mM Tris pH 7.5, 150 mM KCl, 3 mM MgCl2, 0.01% Triton X-100, 500 ug/ml BSA, 20 U/ml SUPERase-In, 4 C; UNK is unkempt and MSI1 is Musashi-1; names of the RNAs are library labels; protein concentration not given here; high values mean tight binding).

Binder	binding signal [enrichment R]
B1	0.889
B2	4.09
B3	0.465
B4	1.15
B5	0.634
B6	11.1
B7	3.32
B8	3.65
B9	0.593
B10	4.28
B11	0.487
B12	3.35
B13	10.5
B14	3.7
B15	3.41
B16	1.64

From article PMC12136788
